Laboratory results as given in PubChem BioAssay (NCI).
About 79,000 compounds went through this panel and 15% of them were active in at least one assay; those are over-represented in the sample as a whole. Values without a mark were called inactive. Calls of active or inactive are those of the source. Rule as the data show it: active = growth inhibition above about 70%; inactive = the rest.

Legend:
[1] = NCI Yeast Anticancer Drug Screen. Data for the rad50 strain (AID 155);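 also: 0% = growth of vehicle-only cultures of the same strain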; details: S. cerevisiae rad50 strain growth inhibition, active compounds read high
How it was run: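 Yeast carrying a defined DNA repair defect were exposed to test compounds, and growth was compared with vehicle-treated controls to give percent inhibition.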

[2] = NCI Yeast Anticancer Drug Screen. Data for the mec2-1 strain (AID 157); details: S. cerevisiae mec2-1 strain, active compounds read high
How it was run: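 Growth inhibition is read against vehicle-treated controls after compound exposure of the mec2-1 yeast strain, which is defective in DNA damage repair or cell cycle control.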

[3] = NCI Yeast Anticancer Drug Screen. Data for the sgs1 mgt1 strain (AID 161);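 also: 0% = growth of cultures given vehicle only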; details: S. cerevisiae sgs1 mgt1 strain, active compounds read high
How it was run: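 Compounds are added to genetically altered yeast, and growth is compared with cultures given vehicle alone to give percent inhibition.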

[4] = NCI Yeast Anticancer Drug Screen. Data for the cln2 rad14 strain (AID 165);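 also: 0% = growth equal to vehicle treated cultures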; details: S. cerevisiae cln2 rad14 strain, active compounds read high
How it was run: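 Growth inhibition, relative to vehicle-treated controls, is the read-out. The test organism is a yeast strain with defined genetic alterations, cln2 rad14.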

[5] = NCI Yeast Anticancer Drug Screen. Data for the bub3 strain (AID 167); details: S. cerevisiae bub3 mutant strain, active compounds read high
How it was run: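 Compounds were applied to a genetically altered yeast strain carrying a cell-cycle control defect. Growth inhibition was scored against vehicle-treated controls.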

[6] = NCI Yeast Anticancer Drug Screen. Data for the mlh1 rad18 strain (AID 175); details: S. cerevisiae mlh1 rad18 strain growth inhibition, active compounds read high
How it was run: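 Cells of a genetically altered yeast strain, deficient in DNA damage repair, were treated with compound. Their growth was then compared with that of vehicle-treated cultures to give inhibition.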

[7] = at 5.0 µM (retest, dose inferred, filed as 0.5)
[8] = at 50.0 µM (retest, dose inferred, filed as 5.0)

Structure (SMILES)	growth inhibition [1, 7] [%]	growth inhibition [1, 8]	growth inhibition ([1]; at 50.0 µM)	growth inhibition [2, 7] [%]	growth inhibition [2, 8]	growth inhibition ([2]; at 50.0 µM)	growth inhibition [3, 7] [%]	growth inhibition [3, 8]	growth inhibition ([3]; at 50.0 µM)	growth inhibition [4, 7] [%]	growth inhibition [4, 8]	growth inhibition ([4]; at 50.0 µM)	growth inhibition [5, 7] [%]	growth inhibition [5, 8]	growth inhibition ([5]; at 50.0 µM)	growth inhibition [6, 7] [%]	growth inhibition [6, 8]	growth inhibition ([6]; at 50.0 µM)
CC(C)(c1ccccc1)c1ccc2[nH]c(C(C)(C)c3ccccc3)c(CC(=O)O)c2c1	2	93% (active)	93.7% (active)	10	80% (active)	69.5%	10	96% (active)	85.7% (active)	0	95% (active)	96% (active)	-3	96% (active)	94.8% (active)	17	96% (active)	96% (active)
O=C(O)CCCc1ccc2c(c1Br)C=CC2	10	68%	72.3% (active)	13	72% (active)	63.6%	11	73% (active)	87.2% (active)	11	74% (active)	72.9% (active)	8	86% (active)	94% (active)	3	76% (active)	79.6% (active)
COC1C=COC2(C)Oc3c(C)c(O)c4c(O)c(c(C5SCCS5)c(O)c4c3C2=O)NC(=O)/C(C)=C\C=CC(C)C(O)C(C)C(O)C(C)C(OC(C)=O)C1C (configuration not stated)	-3	96% (active)	94.7% (active)	1	97% (active)	96.9% (active)	-5	34%	41.5%	14	97% (active)	95% (active)	2	99% (active)	95.8% (active)	4	97% (active)	95.4% (active)
c1ccc(CCc2c[nH]c3ccccc23)cc1	-7	-1%	59.6%	0	0%	27.5%	-7	12%	72.5% (active)	-52	-2%	5.9%	-14	41%	87.5% (active)	-8	43%	49%
COc1ccc(/C=N/Nc2ccccc2)cc1	7	97% (active)	98.5% (active)	-12	85% (active)	99% (active)	-6	97% (active)	98.9% (active)	-9	93% (active)	98.7% (active)	-17	97% (active)	99% (active)	8	96% (active)	98.4% (active)
O=C1C(c2c[nH]c3ccc(Br)cc23)=Nc2ccc(Br)cc21	-1	2%	88% (active)	3	21%	75.8% (active)	-20	-32%	85.5% (active)	-6	-18%	88.8% (active)	-4	-2%	82.2% (active)	7	25%	73.4% (active)
CCOP(=O)(C=C=C1CCC2[C@@H]3CCc4cc(OC)ccc4C3CC[C@]12C)OCC (some centres not stated)	5	97% (active)	97.7% (active)	-1	99% (active)	98.3% (active)	3	98% (active)	98% (active)	1	98% (active)	97.8% (active)	13	98% (active)	98% (active)	-7	98% (active)	98% (active)
CC(N)C(O)c1ccc2ccc3ccccc3c2c1 (configuration not stated)	-35	96% (active)	63.7%	0	96% (active)	3.65%	0	96% (active)	64.8%	-13	36%	38.7%	6	97% (active)	66.9%	11	98% (active)	58.1%
O=C(NNS(=O)(=O)c1ccccc1)Nc1ccccc1	-21	-15%	-13.4%	17	-11%	5.85%	-3	6%	7.45%	-1	4%	3.8%	2	1%	7.2%	4	15%	-5.3%
